This is an account of results in PubChem BioAssay (NCI).

Test systems include SR leukemia; RPMI-8226 leukemia; OVCAR-8 ovarian; OVCAR-5 ovarian; OVCAR-4 ovarian; SK-OV-3 ovarian; IGROV1 ovarian; OVCAR-3 ovarian; HS 578T breast; NCI/ADR-RES ovarian; T-47D breast; MDA-MB-435 melanoma; SW-620 colon; MCF7 breast; HCT-116 colon; HCC-2998 colon; KM12 colon; BT-549 breast.
Common to all, as to assay: NCI-60 one-dose screen, 48 h (100 = growth as untreated, 0 = no growth, -100 = all killed)
Settings in all cases: 10 µM unless noted

Structures are written as SMILES. Several values for one entry are separate records, joined by “and”; a condition that tells them apart may be missing. Equal entries are not always repeated. About 83,000 compounds went through this panel and 20% of them were active in at least one assay; those are over-represented in the sample as a whole.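 Assay: single dose, 48 h. Readout: percent growth (0 = no net growth; negative = cell death). Active: <10.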 Activity calls are given as the source filed them.

For the compound `O=S(=O)(Nc1ccccc1)C1CCCCC1`, the growth is 92.1% (inactive) and 90.5% (inactive) with SR leukemia; 93.9% (inactive) and 106% (inactive) in the experiment with RPMI-8226 leukemia; 110% (inactive) and 108% (inactive) in the experiment with OVCAR-8 ovarian; 107% (inactive) and 104% (inactive) in the experiment with OVCAR-5 ovarian; 108% (inactive) and 117% (inactive) in the experiment on OVCAR-4 ovarian; 107% (inactive) and 103% (inactive) in the experiment on SK-OV-3 ovarian. The growth was 105% (inactive) and 127% (inactive) in the experiment on IGROV1 ovarian; 111% (inactive) and 104% (inactive) with OVCAR-3 ovarian; 123% (inactive) and 108% (inactive) in the experiment on HS 578T breast; 112% (inactive) and 105% (inactive) with NCI/ADR-RES ovarian; 116% (inactive) and 105% (inactive) with T-47D breast; 107% (inactive) and 102% (inactive) in the experiment on MDA-MB-435 melanoma. The growth in the experiment on SW-620 colon was 106% (inactive) and 107% (inactive); in the experiment on MCF7 breast, 94.2% (inactive) and 104% (inactive); in the experiment on HCT-116 colon, 99.6% (inactive) and 107% (inactive); in the experiment on HCC-2998 colon it was 116% (inactive) and 106% (inactive); with KM12 colon, 106% (inactive) and 112% (inactive).

Regarding `NC(=S)NS(=O)(=O)c1ccc(N)cc1`, the growth was 96.5% (inactive) in the experiment with SR leukemia; 110% (inactive) in the experiment on RPMI-8226 leukemia; 99.4% (inactive) in the experiment on OVCAR-8 ovarian; 106% (inactive) with OVCAR-5 ovarian; 113% (inactive) in the experiment on OVCAR-4 ovarian; 108% (inactive) with SK-OV-3 ovarian. For the same compound, the growth was 107% (inactive) in the experiment with IGROV1 ovarian; 123% (inactive) in the experiment on OVCAR-3 ovarian; 101% (inactive) in the experiment with HS 578T breast; 104% (inactive) with NCI/ADR-RES ovarian; 108% (inactive) with T-47D breast; 104% (inactive) in the experiment on MDA-MB-435 melanoma. Also, the growth with SW-620 colon is 110% (inactive); in the experiment with MCF7 breast, 101% (inactive); in the experiment on HCT-116 colon, 101% (inactive); in the experiment with HCC-2998 colon it was 106% (inactive); in the experiment with KM12 colon, 110% (inactive).

For `COc1ccccc1/C=N\N=C(N/N=C/c1ccccc1OC)N/N=C/c1ccccc1OC`, the growth in the experiment on SR leukemia was 19.9% (inactive) and 19.6% (inactive); in the experiment on RPMI-8226 leukemia, 26.7% (inactive) and -8.79% (active); in the experiment on OVCAR-8 ovarian, 69% (inactive) and 23.3% (inactive); with OVCAR-5 ovarian, 94.6% (inactive) and 52.1% (inactive); in the experiment on OVCAR-4 ovarian, 29.2% (inactive); in the experiment on SK-OV-3 ovarian, 73.7% (inactive) and 49.8% (inactive). The growth in the experiment with IGROV1 ovarian is 87.7% (inactive) and 26.3% (inactive); with OVCAR-3 ovarian, -6.91% (active) and 19.3% (inactive); in the experiment with HS 578T breast, 99.5% (inactive) and 33.8% (inactive); in the experiment with NCI/ADR-RES ovarian, 45.4% (inactive) and 19.1% (inactive); with T-47D breast, 61.9% (inactive) and 27% (inactive); in the experiment with MDA-MB-435 melanoma, 61.9% (inactive) and 30.2% (inactive). For the same compound, the growth in the experiment with SW-620 colon was 60.8% (inactive) and 20.1% (inactive); in the experiment on MCF7 breast, 23.8% (inactive) and 6.76% (active); in the experiment with HCT-116 colon it was 39.5% (inactive) and 14% (inactive); in the experiment on HCC-2998 colon it was 33.7% (inactive) and 26.8% (inactive); with KM12 colon, 43.1% (inactive) and 15.6% (inactive).

`N#C/C(=C1C=C/C(=N/O)C(Br)=C/1)c1ccccc1`: the growth with SR leukemia is 7.83% (active); in the experiment with RPMI-8226 leukemia, 6.28% (active); with OVCAR-8 ovarian, 1.66% (active); in the experiment with OVCAR-5 ovarian, 52.2% (inactive); in the experiment with OVCAR-4 ovarian, 42.1% (inactive); in the experiment with SK-OV-3 ovarian it was 29.1% (inactive). In addition, the growth in the experiment on IGROV1 ovarian is 4.78% (active); in the experiment with OVCAR-3 ovarian, -3.84% (active); in the experiment with HS 578T breast it was 42.6% (inactive); in the experiment with NCI/ADR-RES ovarian, 9.55% (active); with T-47D breast, 37.1% (inactive); with BT-549 breast, 36.2% (inactive). The growth in the experiment on SW-620 colon was 12.7% (inactive); in the experiment on MCF7 breast it was 18.2% (inactive); with HCT-116 colon, -14.7% (active); with HCC-2998 colon it was 58.3% (inactive); in the experiment on KM12 colon, -32.6% (active).

`O=C(Nc1ccc([N+](=O)[O-])cc1Cl)c1cc(Cl)ccc1O`: the growth in the experiment with SR leukemia is -3.74% (active); in the experiment with RPMI-8226 leukemia, -31.8% (active) and 1.92% (active); in the experiment with OVCAR-8 ovarian it was -20.6% (active) and 5.74% (active); with OVCAR-5 ovarian it was 23.6% (inactive) and 41.7% (inactive); with OVCAR-4 ovarian, 22.6% (inactive) and 17.4% (inactive); in the experiment with SK-OV-3 ovarian it was 4.16% (active) and 12.8% (inactive). The growth in the experiment with OVCAR-3 ovarian is -10.7% (active) and -2.45% (active); in the experiment on HS 578T breast it was -6.4% (active) and -20.7% (active); in the experiment on NCI/ADR-RES ovarian, -26.7% (active) and -15.9% (active); in the experiment on T-47D breast, -7.5% (active) and 3.54% (active); with BT-549 breast, -35.7% (active) and -74.7% (active); with MDA-MB-435 melanoma, -20% (active) and -17.3% (active). Further, the growth with SW-620 colon is 0.797% (active) and 1.64% (active); with MCF7 breast, 3.12% (active); in the experiment with HCT-116 colon it was -45.4% (active) and -78.2% (active); in the experiment on HCC-2998 colon it was -23.1% (active) and -28.9% (active); in the experiment with KM12 colon it was -58.1% (active) and -25.8% (active).
